# Assay results: the supplement of paper PMC10849652
# About 8,800 targets were measured; listed, in parts, are those with a hit and a random draw of the rest. About 0.5% of all pairs of compound and target were hits. A number with no mark means an inactive call.
# How the values were obtained:
# Assay in all cases: log2 fold change, soluble protein after heating vs DMSO (PISA); higher = thermal stabilisation; K562 lysate, 10 uM; active = over 0.2 and 3.5 SD of the protein, either way, in both replicates (recomputed)
# lapatinib = compound: CS(=O)(=O)CCNCc1ccc(-c2ccc3ncnc(Nc4ccc(OCc5cccc(F)c5)c(Cl)c4)c3c2)o1 [lapatinib]
# Procedure, shortened: (§1)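 Dounce homogenisation of K562 pellets in PBS pH 7.4 with 1 mM MgCl2 produced a crude extract, used at 1 mg/mL protein. Exposure to 10 μM compound lasted 30 min, and aliquots were then heated for 3 min across 48°C-58°C, pooled and brought to 0.5% NP-40 at 4°C. The supernatant after 21,000xg for 90 min was quantified by TMTpro 16plex LC-MS/MS with channel sums equalised. Duplicate values are given as log-two fold change in thermal stability relative to solvent controls.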
# pictilisib = compound: CS(=O)(=O)N1CCN(Cc2cc3nc(-c4cccc5[nH]ncc45)nc(N4CCOCC4)c3s2)CC1 [pictilisib]
# Procedure, shortened: as §1
# crizotinib = compound: C[C@@H](Oc1cc(-c2cnn(C3CCNCC3)c2)cnc1N)c1c(Cl)ccc(F)c1Cl [crizotinib]
# Procedure, shortened: as §1
# [1] = compound: C[C@H](C1=CC=C(C=C1)C(=O)NC2=C3C=CNC3=NC=C2)N
# Procedure, shortened: as §1
# duvelisib = compound: C[C@H](Nc1ncnc2nc[nH]c12)c1cc2cccc(Cl)c2c(=O)n1-c1ccccc1 [duvelisib]
# Procedure, shortened: as §1
# gandotinib = compound: Cc1cc(Nc2cc(CN3CCOCC3)c3nc(C)c(Cc4ccc(Cl)cc4F)n3n2)n[nH]1 [gandotinib]
# Procedure, shortened: as §1
# tozasertib = compound: Cc1cc(Nc2cc(N3CCN(C)CC3)nc(Sc3ccc(NC(=O)C4CC4)cc3)n2)n[nH]1 [tozasertib]
# Procedure, shortened: as §1
# doramapimod = compound: Cc1ccc(-n2nc(C(C)(C)C)cc2NC(=O)Nc2ccc(OCCN3CCOCC3)c3ccccc23)cc1 [doramapimod]
# Procedure, shortened: as §1
# bafetinib = compound: Cc1ccc(NC(=O)c2ccc(CN3CC[C@H](N(C)C)C3)c(C(F)(F)F)c2)cc1Nc1nccc(-c2cncnc2)n1 [bafetinib]
# Procedure, shortened: as §1
# [2] = compound: Cc1cccc(CC(=O)N2CCc3c2ccc(-c2cn(C)c4ncnc(N)c24)c3F)n1
# Procedure, shortened: as §1
# Chain of UniProt O60826 (O60826 whole entry, looked up): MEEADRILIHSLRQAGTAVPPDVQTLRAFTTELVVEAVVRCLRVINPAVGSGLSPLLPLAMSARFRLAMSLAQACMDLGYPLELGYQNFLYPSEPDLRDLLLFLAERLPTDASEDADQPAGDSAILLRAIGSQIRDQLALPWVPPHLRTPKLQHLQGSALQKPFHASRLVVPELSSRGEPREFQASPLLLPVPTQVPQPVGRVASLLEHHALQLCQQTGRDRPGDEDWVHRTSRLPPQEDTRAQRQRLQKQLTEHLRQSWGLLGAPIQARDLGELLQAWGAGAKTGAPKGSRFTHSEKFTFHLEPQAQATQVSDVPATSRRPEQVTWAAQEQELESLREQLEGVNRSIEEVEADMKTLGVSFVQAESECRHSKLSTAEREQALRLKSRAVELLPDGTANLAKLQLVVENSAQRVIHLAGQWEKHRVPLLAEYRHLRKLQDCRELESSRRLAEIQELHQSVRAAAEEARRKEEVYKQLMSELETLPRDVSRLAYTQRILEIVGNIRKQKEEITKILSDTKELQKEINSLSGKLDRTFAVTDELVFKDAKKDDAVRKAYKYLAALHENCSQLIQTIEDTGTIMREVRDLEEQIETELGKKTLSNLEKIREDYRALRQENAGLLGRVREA
# Chain of UniProt Q8WUX2 (Q8WUX2 whole entry, looked up): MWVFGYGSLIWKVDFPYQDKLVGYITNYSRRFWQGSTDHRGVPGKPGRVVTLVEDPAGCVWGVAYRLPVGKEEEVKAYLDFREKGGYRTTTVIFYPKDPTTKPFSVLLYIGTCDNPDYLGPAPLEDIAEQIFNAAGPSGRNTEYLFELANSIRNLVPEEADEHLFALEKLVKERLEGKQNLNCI
# Chain of UniProt P55211 (P55211 whole entry, looked up): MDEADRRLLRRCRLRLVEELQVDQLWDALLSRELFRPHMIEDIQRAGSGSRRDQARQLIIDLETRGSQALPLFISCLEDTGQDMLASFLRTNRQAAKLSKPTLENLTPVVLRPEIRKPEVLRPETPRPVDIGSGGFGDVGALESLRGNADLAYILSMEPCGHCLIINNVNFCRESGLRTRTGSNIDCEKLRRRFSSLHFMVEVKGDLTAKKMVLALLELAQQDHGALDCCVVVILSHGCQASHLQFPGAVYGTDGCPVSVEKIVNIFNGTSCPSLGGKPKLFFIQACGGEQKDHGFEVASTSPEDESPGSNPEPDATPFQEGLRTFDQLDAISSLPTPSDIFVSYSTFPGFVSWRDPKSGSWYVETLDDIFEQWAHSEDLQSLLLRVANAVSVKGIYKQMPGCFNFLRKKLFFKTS
# Chain of UniProt P20248 (P20248 whole entry, looked up): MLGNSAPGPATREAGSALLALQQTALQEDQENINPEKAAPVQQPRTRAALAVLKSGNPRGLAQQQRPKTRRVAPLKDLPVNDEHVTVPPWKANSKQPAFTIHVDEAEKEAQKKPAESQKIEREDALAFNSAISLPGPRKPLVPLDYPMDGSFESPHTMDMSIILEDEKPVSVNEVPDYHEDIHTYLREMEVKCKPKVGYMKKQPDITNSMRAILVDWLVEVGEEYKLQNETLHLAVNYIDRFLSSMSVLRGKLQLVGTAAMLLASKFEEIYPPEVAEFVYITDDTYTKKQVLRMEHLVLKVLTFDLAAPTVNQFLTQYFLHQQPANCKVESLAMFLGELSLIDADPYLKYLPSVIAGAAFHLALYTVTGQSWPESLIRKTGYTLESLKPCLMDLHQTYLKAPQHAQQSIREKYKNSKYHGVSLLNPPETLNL
# Chain of UniProt O60508 (O60508 whole entry, looked up): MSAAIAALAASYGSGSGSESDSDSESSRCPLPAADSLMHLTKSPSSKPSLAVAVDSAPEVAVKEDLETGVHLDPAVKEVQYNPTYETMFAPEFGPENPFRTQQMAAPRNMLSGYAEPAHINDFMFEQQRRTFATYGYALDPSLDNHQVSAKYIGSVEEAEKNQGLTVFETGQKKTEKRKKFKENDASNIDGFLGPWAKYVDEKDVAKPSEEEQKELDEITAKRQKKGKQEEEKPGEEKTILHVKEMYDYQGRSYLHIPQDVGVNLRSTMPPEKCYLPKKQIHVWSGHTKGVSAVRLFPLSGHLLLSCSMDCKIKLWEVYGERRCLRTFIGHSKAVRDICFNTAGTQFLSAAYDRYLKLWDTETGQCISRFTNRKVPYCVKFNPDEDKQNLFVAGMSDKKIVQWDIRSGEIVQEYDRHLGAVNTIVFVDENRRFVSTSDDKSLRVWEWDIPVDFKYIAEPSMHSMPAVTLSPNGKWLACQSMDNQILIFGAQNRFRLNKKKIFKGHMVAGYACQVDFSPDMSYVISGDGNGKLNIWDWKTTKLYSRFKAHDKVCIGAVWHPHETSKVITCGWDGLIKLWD
# Chain of UniProt Q14692 (Q14692 whole entry, looked up): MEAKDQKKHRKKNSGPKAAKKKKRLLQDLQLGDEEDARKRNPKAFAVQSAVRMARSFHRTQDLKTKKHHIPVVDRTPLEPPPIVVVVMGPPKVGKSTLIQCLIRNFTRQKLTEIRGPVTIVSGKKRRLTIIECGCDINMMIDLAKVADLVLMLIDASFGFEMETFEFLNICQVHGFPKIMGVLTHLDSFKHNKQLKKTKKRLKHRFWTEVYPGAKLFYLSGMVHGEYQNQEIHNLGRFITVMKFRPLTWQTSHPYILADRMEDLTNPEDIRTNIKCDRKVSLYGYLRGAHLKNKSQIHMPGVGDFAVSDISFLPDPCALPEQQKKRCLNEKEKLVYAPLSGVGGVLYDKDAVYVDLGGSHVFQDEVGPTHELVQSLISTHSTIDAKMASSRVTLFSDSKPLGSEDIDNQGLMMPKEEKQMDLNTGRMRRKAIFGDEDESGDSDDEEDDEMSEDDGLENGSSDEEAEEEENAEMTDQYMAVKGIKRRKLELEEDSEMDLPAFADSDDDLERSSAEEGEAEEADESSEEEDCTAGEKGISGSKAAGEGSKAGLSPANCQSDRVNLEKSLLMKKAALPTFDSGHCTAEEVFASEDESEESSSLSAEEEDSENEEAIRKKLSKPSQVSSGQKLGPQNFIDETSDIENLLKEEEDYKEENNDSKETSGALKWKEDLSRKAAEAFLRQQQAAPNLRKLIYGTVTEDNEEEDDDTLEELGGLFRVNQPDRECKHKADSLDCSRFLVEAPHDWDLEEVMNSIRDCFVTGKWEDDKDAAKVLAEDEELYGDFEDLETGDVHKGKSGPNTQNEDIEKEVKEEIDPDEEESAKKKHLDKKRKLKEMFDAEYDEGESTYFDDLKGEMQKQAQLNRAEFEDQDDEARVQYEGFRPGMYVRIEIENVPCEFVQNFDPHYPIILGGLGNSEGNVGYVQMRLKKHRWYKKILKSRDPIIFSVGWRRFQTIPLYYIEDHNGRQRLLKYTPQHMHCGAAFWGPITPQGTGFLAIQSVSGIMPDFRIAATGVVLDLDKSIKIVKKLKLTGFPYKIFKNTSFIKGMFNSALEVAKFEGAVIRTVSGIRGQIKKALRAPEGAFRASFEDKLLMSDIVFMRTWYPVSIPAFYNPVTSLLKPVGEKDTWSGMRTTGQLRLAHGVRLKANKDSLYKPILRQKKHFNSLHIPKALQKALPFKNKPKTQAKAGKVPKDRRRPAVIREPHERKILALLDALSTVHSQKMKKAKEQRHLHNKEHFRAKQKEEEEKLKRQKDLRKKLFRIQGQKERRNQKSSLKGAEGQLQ
# Chain of UniProt Q8N960 (Q8N960 whole entry, looked up): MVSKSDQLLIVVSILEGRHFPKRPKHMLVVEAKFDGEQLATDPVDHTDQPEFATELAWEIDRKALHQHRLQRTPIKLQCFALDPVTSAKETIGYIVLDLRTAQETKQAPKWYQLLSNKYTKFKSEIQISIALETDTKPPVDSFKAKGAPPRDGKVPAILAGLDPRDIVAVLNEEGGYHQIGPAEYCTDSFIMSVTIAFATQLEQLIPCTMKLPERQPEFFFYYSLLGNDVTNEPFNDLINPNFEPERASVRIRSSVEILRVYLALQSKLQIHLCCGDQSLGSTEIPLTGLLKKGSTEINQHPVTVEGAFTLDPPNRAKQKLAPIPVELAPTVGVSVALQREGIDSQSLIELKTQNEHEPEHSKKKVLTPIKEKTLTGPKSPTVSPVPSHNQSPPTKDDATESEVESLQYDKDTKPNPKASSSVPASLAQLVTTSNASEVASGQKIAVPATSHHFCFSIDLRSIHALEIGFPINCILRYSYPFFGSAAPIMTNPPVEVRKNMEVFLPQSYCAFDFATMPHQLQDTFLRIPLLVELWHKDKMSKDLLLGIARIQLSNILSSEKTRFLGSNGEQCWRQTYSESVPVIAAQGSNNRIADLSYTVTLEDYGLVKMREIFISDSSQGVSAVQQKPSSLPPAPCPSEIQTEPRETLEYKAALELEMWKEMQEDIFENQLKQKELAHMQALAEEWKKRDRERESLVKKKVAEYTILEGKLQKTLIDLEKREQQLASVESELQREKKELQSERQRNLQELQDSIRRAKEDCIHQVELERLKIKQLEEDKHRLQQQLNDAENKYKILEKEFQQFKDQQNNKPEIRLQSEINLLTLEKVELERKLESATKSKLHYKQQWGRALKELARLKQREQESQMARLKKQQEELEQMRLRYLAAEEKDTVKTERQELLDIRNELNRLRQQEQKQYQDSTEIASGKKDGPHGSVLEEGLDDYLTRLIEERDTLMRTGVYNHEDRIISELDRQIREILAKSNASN
# Chain of UniProt A6NDU8 (A6NDU8 whole entry, looked up): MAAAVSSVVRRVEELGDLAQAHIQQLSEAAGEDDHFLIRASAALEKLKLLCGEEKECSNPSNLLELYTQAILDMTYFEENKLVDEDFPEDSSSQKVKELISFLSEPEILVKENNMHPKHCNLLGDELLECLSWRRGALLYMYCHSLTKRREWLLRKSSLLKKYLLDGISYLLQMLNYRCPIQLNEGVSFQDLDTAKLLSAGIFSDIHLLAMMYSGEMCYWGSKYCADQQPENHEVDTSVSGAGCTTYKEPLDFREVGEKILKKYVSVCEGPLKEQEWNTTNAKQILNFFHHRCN
# Chain of UniProt Q12983 (Q12983 whole entry, looked up): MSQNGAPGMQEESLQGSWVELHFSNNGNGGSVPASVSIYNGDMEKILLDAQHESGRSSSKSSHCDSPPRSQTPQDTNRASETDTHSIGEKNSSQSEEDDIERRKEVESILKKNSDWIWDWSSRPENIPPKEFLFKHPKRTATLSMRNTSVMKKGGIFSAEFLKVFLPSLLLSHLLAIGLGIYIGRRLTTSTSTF
Target,log2 fold change (lapatinib),log2 fold change (pictilisib),log2 fold change (crizotinib),log2 fold change [1],log2 fold change (duvelisib),log2 fold change (gandotinib),log2 fold change (tozasertib),log2 fold change (doramapimod),log2 fold change (bafetinib),log2 fold change [2]
AURKAIP1 (UniProt Q9NWT8),-0.001,0.051,0.021,-0.017,0.012,-0.03,0.028,-0.039,-0.029,-0.04
BTAF1 (UniProt O14981),0.015,-0.043,-0.041,-0.137,0.011,-0.004,0,0.046,-0.056,0.093
ATAD3B (UniProt Q5T9A4),0.003,-0.035,-0.091,0.308 (active),0.007,-0.169,0.014,0.003,-0.074,-0.129
CDC40 (UniProt O60508),-0.028,0.039,-0.053,-0.027,0,0.002,-0.038,-0.005,-0.033,0.006
ATAD1 (UniProt Q8NBU5),-0.158,0.012,-0.022,-0.081,-0.051,0.386 (active),0.017,0.015,-0.008,0.012
CCNB1 (UniProt P14635),-0.029,-0.01,-0.024,-0.019,0.033,-0.078,0.005,0.03,-0.004,0.091
BOLA2 (UniProt Q9H3K6),-0.038,-0.035,0.02,0.46 (active),0.03,-0.088,0.069,0.033,0.094,-0.064
CASP9 (UniProt P55211),0.003,0.011,-0.047,-0.036,0.036,-0.027,0.017,0.009,-0.069,0.082
C19orf54 (UniProt Q5BKX5),-0.003,-0.089,-0.019,-0.011,-0.076,-0.046,-0.008,-0.036,-0.01,0.027
C3 (UniProt P01024),0.011,-0.01,0.042,-0.095,-0.073,0.044,0.068,-0.006,0.019,0.019
CCNA2 (UniProt P20248),-0.004,-0.029,-0.035,-0.092,0.019,0.091,-0.073,0.059,0.027,0.049
CBR1 (UniProt P16152),0.023,-0.027,0.043,-0.082,-0.037,0.001,0.003,-0.044,0.034,0.032
CHAC2 (UniProt Q8WUX2),0.038,-0.011,0.003,0.57 (active),0.038,-0.161,0.015,-0.01,-0.018,-0.198
ATM (UniProt Q13315),-0.018,-0.055,-0.045,-0.112,-0.035,0.014,-0.04,0.051,-0.01,0.08
C5orf51 (UniProt A6NDU8),0.018,-0.003,-0.024,0.039,-0.023,-0.143,-0.037,-0.027,-0.031,-0.037
CELF2 isoform 3 (UniProt O95319),0.039,0.032,0.072,0.104,-0.001,-0.052,0.017,-0.579 (active),-0.042,-0.124
CDKN2AIP (UniProt Q9NXV6),-0.015,-0.036,0.024,-0.04,0.017,0.08,-0.034,0.043,0.016,0.026
CANX (UniProt D6RHJ3),-0.017,–,–,–,–,–,–,–,–,–
BUD23 isoform 3 (UniProt O43709),0.052,-0.017,0.07,-0.305 (active),0.025,0.136,-0.073,-0.035,-0.088,0.152
CALM2 (UniProt P0DP24),-0.038,-0.128,0.027,-0.252,0.086,0.068,0.025,-0.064,-0.171,0.187
CCPG1 isoform 5 (UniProt Q9ULG6),0.114,-0.038,0.006,-0.036,0.006,-0.089,-0.021,0.036,0.035,0.108
CCDC22 (UniProt O60826),-0.002,-0.017,-0.036,-0.014,-0.016,-0.056,0.03,0.023,-0.035,-0.005
BMS1 (UniProt Q14692),-0.029,-0.052,-0.058,-0.018,-0.036,0.043,0.018,0.047,-0.032,0.045
CEP120 (UniProt Q8N960),-0.076,-0.007,-0.034,-0.105,0.005,0.016,-0.096,0.107,-0.257,0.129
CCNK isoform 4 (UniProt O75909),0.001,0.013,-0.008,-0.213 (active),0.044,0.161,-0.023,0.113,-0.051,0.109
ATRIP (UniProt Q8WXE1),-0.046,0.187,0.012,-0.034,-0.016,-0.056,0.097,0.001,-0.035,0.006
CENPQ (UniProt Q7L2Z9),0.101,0.015,-0.028,-0.226,-0.027,0.071,-0.196,0.001,0.017,-0.013
BNIP3 (UniProt Q12983),-0.031,0.049,-0.054,-0.371 (active),-0.166,0.107,-0.046,-0.016,0.023,0.14
CHD1L (UniProt Q86WJ1),-0.037,-0.045,-0.115,-0.011,0.013,-0.062,0.052,0.128,-0.055,0.038
ATP2B4 (UniProt P23634),-0.022,-0.018,0.018,-0.166,0.053,0.082,0.046,0.049,-0.125,0.221 (active)
